# According to PubChem BioAssay (NCI):
# The panel holds about 83,000 compounds, 20% with a hit somewhere; the sample as a whole holds those more often.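 Growth was measured after 48 h exposure to one concentration of compound in 96-well plates. Values under 10 count as active.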 Unmarked numbers belong to inactive results. Activity calls are given as the source filed them.
# Key:
# Test in all cases: NCI-60 one-dose screen, 48 h (100 = growth as untreated, 0 = no growth, -100 = all killed)
# Conditions in all cases: 10 µM unless noted
# SR leukemia = tested on: SR leukemia
# RPMI-8226 leukemia = tested on: RPMI-8226 leukemia
# OVCAR-5 ovarian = tested on: OVCAR-5 ovarian
# OVCAR-4 ovarian = tested on: OVCAR-4 ovarian
# SK-OV-3 ovarian = tested on: SK-OV-3 ovarian
# IGROV1 ovarian = tested on: IGROV1 ovarian
# OVCAR-3 ovarian = tested on: OVCAR-3 ovarian
# HS 578T breast = tested on: HS 578T breast
# NCI/ADR-RES ovarian = tested on: NCI/ADR-RES ovarian
# T-47D breast = tested on: T-47D breast
# BT-549 breast = tested on: BT-549 breast
# MDA-MB-435 melanoma = tested on: MDA-MB-435 melanoma
# SW-620 colon = tested on: SW-620 colon
# MCF7 breast = tested on: MCF7 breast
# HCT-116 colon = tested on: HCT-116 colon
# HCC-2998 colon = tested on: HCC-2998 colon
# KM12 colon = tested on: KM12 colon
# OVCAR-8 ovarian = tested on: OVCAR-8 ovarian
SMILES,growth (SR leukemia),growth (RPMI-8226 leukemia),growth (OVCAR-5 ovarian),growth (OVCAR-4 ovarian) [%],growth (SK-OV-3 ovarian),growth (IGROV1 ovarian),growth (OVCAR-3 ovarian),growth (HS 578T breast) [%],growth (NCI/ADR-RES ovarian),growth (T-47D breast),growth (BT-549 breast),growth (MDA-MB-435 melanoma),growth (SW-620 colon),growth (MCF7 breast),growth (HCT-116 colon),growth (HCC-2998 colon),growth (KM12 colon),growth (OVCAR-8 ovarian)
CCOC(=O)c1cnc2ccc(Br)cc2c1Nc1cccc(S(=O)(=O)NC)c1,124%,110%,100%,82.4,96.2%,89.5%,104%,95.8,80.4%,86%,101%,105%,91.9%,91.3%,84.7%,97%,98.7%,
C(=N\Nc1nnn(Cc2ccccc2)n1)/c1ccccc1,17.2%,31.2%,93.1%,79.4,35.9%,50.4%,-38.1% (active),36.5,-0.167% (active),45.6%,46.5%,-26.1% (active),35.2%,27.5%,43.8%,45.6%,19.4%,
COc1ccc(/C=N\NC(=O)c2ccncc2)cc1O,95.7%,104%,110%,87.8,87.8%,98.4%,104%,110,102%,87.3%,98.1%,98.5%,107%,95.7%,94.1%,101%,94.2%,
OC(c1cccc(C(F)(F)F)c1)c1cnccc1NC1CCCCCC1 (centres undefined),-14.7% (active),-30.1% (active),,52.7,71.4%,44.2%,57.5%,64.4,39.2%,-3.18% (active),71.4%,32.6%,3.19% (active),-6.03% (active),14.4%,-70.1% (active),3.96% (active),
C=C1C(=O)O[C@H]2[C@H]1CC/C(Cn1cc(Cn3ccc4ccccc43)nn1)=C\CC[C@@]1(C)O[C@@H]21,-18.4% (active),-34.6% (active),71.5%,,101%,47.8%,-59.7% (active),69.4,77.9%,-17.9% (active),58.7%,19.9%,-77.1% (active),-73.9% (active),-89.5% (active),69%,66.5%,
CCCCCCCCCCCCN1CCCC(C)C1 (centres undefined),-13.9% (active),64.1%,88.2%,68,88.3%,82.4%,93.3%,99.8,88.2%,74.6%,78.1%,,87.7%,68.6%,60.7%,86.9%,60.7%,
O=C(Nc1ccc(Nc2cc(Nc3ccccc3)ncn2)cc1)Nc1cc(C(F)(F)F)ccc1F,42%,65.1%,78.1%,71.2,101%,90.3%,88.5%,78.9,81.1%,24.1%,85.3%,75.8%,120%,51.6%,63.7%,,23.3%,
COc1ccc(CNc2nccnn2)cc1,52.1%,108%,96.4%,111,109%,101%,105%,111,99.4%,105%,114%,102%,104%,99.4%,101%,,99.3%,
Clc1ccc(-c2nnc(COc3ccccc3Cl)o2)cc1,83.3%,88.7%,,39.8,95.7%,83.6%,81.6%,62,66.8%,69.9%,89.4%,58.4%,91.1%,78.7%,51.7%,86.8%,82.4%,
CC1(C)CC(=O)C(c2c(-c3ccccc3)[nH]c3[nH]c(=S)[nH]c(=O)c23)=C(O)C1,,101%,98.4%,114,114%,132%,124%,123,108%,98.1%,106%,90.8%,104%,99.6%,102%,108%,118%,100%
Cc1ccc(S(=O)(=O)N(CCc2ccc(Cl)cc2)S(=O)(=O)c2ccc(C)cc2)cc1,82.5%,76.9%,106%,,85.2%,89.1%,95%,103,87.9%,82%,98.8%,95.4%,101%,87.9%,93.3%,88.1%,91.7%,
CCCCCCNC(=O)Oc1ccc(/C(=C(\C)c2ccccc2)c2ccc(OCCN(CC)CC)cc2)cc1,,22.1%,76.9%,64.4,74.3%,59.2%,66.9%,36.4,70.6%,35.5%,71.8%,45.6%,18.8%,16.1%,30.2%,60%,37.8%,63.5%
CN(CC(=O)N(Cc1ccc(C2CCCCC2)cc1)c1ccc(C(=O)NO)cc1)S(=O)(=O)c1c(F)c(F)c(F)c(F)c1F,-4.55% (active),62.8%,104%,84.4,111%,28.6%,81.7%,91.6,90.2%,11.2%,93%,99.1%,20.1%,24.9%,75.6%,84.2%,99.4%,
CCCCCCCCCCCCCCCCCCNC(=O)[C@H]1CSC(c2ccc(OC)c(F)c2)N1 (some centres undefined),,-46.8% (active),-13.3% (active),76.9,88.1%,30.2%,-3.45% (active),32.6,-36.8% (active),-62.5% (active),-60.2% (active),-83% (active),-60.2% (active),-67.9% (active),-72.7% (active),-57.5% (active),-50.2% (active),-22.8% (active)
O=[N+]([O-])c1cccc(-c2nc3sccn3c2-c2ccnc(NCCCNS(=O)(=O)c3ccc(Br)cc3)n2)c1,51.8%,9.86% (active),114%,32.7,92.5%,41.6%,51.2%,87.7,23.1%,1.8% (active),38%,,98.1%,34%,56.9%,102%,40.5%,
COc1cnc2c(c1)C(=O)c1c-2n(CCCN2CCCC2)c(=O)c2cc([N+](=O)[O-])ccc12,-1.06% (active),-34.1% (active),-28.4% (active),10.4,-9.51% (active),-5.7% (active),-72.4% (active),35.1,-20.2% (active),24.5%,18.2%,2.83% (active),-19.3% (active),3.81% (active),-67.5% (active),16.2%,-33.3% (active),
